Outcome and AC50 data for 3 compounds are collected here from PubChem BioAssay (EPA / NIEHS).

Active and inactive are the calls of the source. How the source made its calls: active means hit-call score of the fitted dose curve at least 0.9, where 1 is the maximum; inactive means score below 0.9.

A word on the AC50: it is the midpoint of the concentration-response curve, whichever way the signal moves.

Holding throughout (conditions): mRNA level, 48 h; actives raise or lower the signal
Read-out in experiment [1]: Insulin Like Growth Factor 1 (IGF1), IGF1 (gene 3479)
Briefly: LTEA_HepaRG_IGF1: Life Technologies and Expression Analysis (LTEA) Assay for Insulin Like Growth Factor 1 (IGF1) using HepaRG (AID 2283506). The essentials: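 Differentiated HepaRG cells in serum-free induction medium, exposed 48 h in duplicate to 8 half-log concentrations up to 100 uM in 0.5% DMSO. IGF1 mRNA by Fluidigm qRT-PCR, normalised to ACTB, GAPDH and POLR2A.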

Read-out in experiment [2]: Intercellular Adhesion Molecule 1 (ICAM1), ICAM1 (gene 3383)
Put plainly: LTEA_HepaRG_ICAM1: Life Technologies and Expression Analysis (LTEA) Assay for Intercellular Adhesion Molecule 1 (ICAM1) using HepaRG (AID 2283507). Put shortly:
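Differentiated human HepaRG cells in serum-free induction medium exposed 48 h in duplicate to 8 half-log concentrations (top 100 uM, 0.5% DMSO). ICAM1 mRNA quantified by TaqMan qRT-PCR, normalized to ACTB, GAPDH and POLR2A; bidirectional fitting versus DMSO.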

Read-out in experiment [3]: Insulin-like growth factor-binding protein 1 (IGFBP1), IGFBP1 (gene 3484)
Briefly: LTEA_HepaRG_IGFBP1: Life Technologies and Expression Analysis (LTEA) Assay for Insulin-like growth factor-binding protein 1 (IGFBP1) using HepaRG (AID 2283508). The essentials:
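HepaRG cells, plated 48 h then switched to serum-free induction medium, exposed in duplicate for 48 h to 8-point half-log series from 100 uM in 0.5% DMSO. mRNA measured by qRT-PCR, normalized to ACTB/GAPDH/POLR2A; bidirectional fit versus DMSO.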

Read-out in experiment [4]: Interleukin 6 (IL6), IL6 (gene 3569)
Put plainly: LTEA_HepaRG_IL6: Life Technologies and Expression Analysis (LTEA) Assay for Interleukin 6 (IL6) using HepaRG (AID 2283509). Put shortly:
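HepaRG cells exposed in duplicate for 48 h to eight half-log concentrations, top 100 uM, in 0.5% DMSO serum-free induction medium. mRNA measured by qRT-PCR, normalized to ACTB, GAPDH and POLR2A. Bidirectional fit versus DMSO.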

Read-out in experiment [5]: Interleukin 6 Receptor (IL6R), IL6R (gene 3570)
Put plainly: LTEA_HepaRG_IL6R: Life Technologies and Expression Analysis (LTEA) Assay for Interleukin 6 Receptor (IL6R) using HepaRG (AID 2283510). The essentials: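 Differentiated HepaRG cells, plated 48 h, then exposed in duplicate for 48 h in serum-free induction medium to 8 half-log concentrations (top 100 uM, 0.5% DMSO). IL6R mRNA measured by TaqMan qRT-PCR, normalized to ACTB/GAPDH/POLR2A; bidirectional fit vs DMSO.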

Read-out in experiment [6]: Potassium channel subfamily K member 1 (KCNK1), KCNK1 (gene 3775)
Briefly: LTEA_HepaRG_KCNK1: Life Technologies and Expression Analysis (LTEA) Assay for Potassium channel subfamily K member 1 (KCNK1) using HepaRG (AID 2283511). The essentials:
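Differentiated HepaRG cells, 48 h exposure in serum-free induction medium with 0.5% DMSO; 8 concentrations, half-log from 100 uM, duplicate. KCNK1 mRNA by qRT-PCR, normalized to ACTB, GAPDH, POLR2A; bidirectional fit vs DMSO.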

Read-out in experiment [7]: JUN Transcription Factor, JUN (gene 3725)
Put plainly: LTEA_HepaRG_JUN: Life Technologies and Expression Analysis (LTEA) Assay for JUN Transcription Factor using HepaRG (AID 2283513). The essentials:
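HepaRG cells, 48 h post-plating, exposed 48 h in serum-free induction medium to 8-point half-log series (top 100 uM, 0.5% DMSO), duplicate; mRNA by qRT-PCR (TaqMan, Fluidigm), normalized to ACTB/GAPDH/POLR2A; bidirectional fit vs DMSO.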

Read-out in experiment [8]: Lipase C (LIPC), LIPC (gene 3990)
Put plainly: LTEA_HepaRG_LIPC: Life Technologies and Expression Analysis (LTEA) Assay for Lipase C (LIPC) using HepaRG (AID 2283514). The essentials:
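HepaRG cells, 48 h after plating, treated in duplicate for 48 h in serum-free induction medium over 8 half-log concentrations from 100 uM, 0.5% DMSO. LIPC mRNA by TaqMan qRT-PCR normalized to ACTB/GAPDH/POLR2A; bidirectional fit versus DMSO.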

Read-out in experiment [9]: Lipoprotein lipase (LPL), LPL (gene 4023)
Briefly: LTEA_HepaRG_LPL: Life Technologies and Expression Analysis (LTEA) Assay for Lipoprotein lipase (LPL) using HepaRG (AID 2283515). Put shortly: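 Differentiated HepaRG cells, plated 48 h, then exposed 48 h in serum-free induction medium to 8 concentrations (top 100 uM, half-log steps) in 0.5% DMSO, duplicate. LPL mRNA measured by qRT-PCR, normalized to ACTB, GAPDH and POLR2A.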

Read-out in experiment [10]: MicroRNA 122 (MIR122), gene 406906
Put plainly: LTEA_HepaRG_MIR122: Life Technologies and Expression Analysis (LTEA) Assay for MicroRNA 122 (MIR122) using HepaRG (AID 2283516). Further: the transcript read is the microRNA miR-122. Put shortly: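 Differentiated human HepaRG cells in serum-free induction medium exposed 48 h to 8 half-log concentrations from 100 uM in 0.5% DMSO, duplicate. MIR122 quantified by Fluidigm TaqMan qRT-PCR, normalised to ACTB, GAPDH, POLR2A; fold change fitted bidirectionally versus DMSO.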

Read-out in experiment [11]: matrix metalloproteinase-10 (MMP10), MMP10 (gene 4319)
Put plainly: LTEA_HepaRG_MMP10: Life Technologies and Expression Analysis (LTEA) Assay for matrix metalloproteinase-10 (MMP10) using HepaRG (AID 2283517). Put shortly:
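Differentiated HepaRG cells in serum-free induction medium exposed 48 h in duplicate to 8-point half-log series up to 100 uM in 0.5% DMSO. mRNA quantified by qRT-PCR, normalised to ACTB, GAPDH, POLR2A; bidirectional fit versus DMSO.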

Read-out in experiment [12]: MYC, MYC (gene 4609)
Briefly: LTEA_HepaRG_MYC: Life Technologies and Expression Analysis (LTEA) Assay for MYC using HepaRG (AID 2283518). Put shortly: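 Differentiated HepaRG cells exposed 48 h in serum-free induction medium to 8 concentrations (top 100 uM, half-log steps; 0.5% DMSO), duplicate. MYC mRNA measured by Fluidigm qRT-PCR, normalized to ACTB, GAPDH, POLR2A; bidirectional fit versus DMSO.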

Read-out in experiment [13]: Paternally Expressed 10 (PEG10), PEG10 (gene 23089)
Put plainly: LTEA_HepaRG_PEG10: Life Technologies and Expression Analysis (LTEA) Assay for Paternally Expressed 10 (PEG10) using HepaRG (AID 2283520). The essentials:
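Differentiated HepaRG cells exposed 48 h in serum-free induction medium to eight half-log concentrations topping at 100 uM, 0.5% DMSO, in duplicate. PEG10 mRNA quantified by TaqMan qRT-PCR, normalized to ACTB, GAPDH and POLR2A; bidirectional fit versus DMSO.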

Read-out in experiment [14]: Nuclear factor NF-kappa-B p105 subunit (Homo sapiens) (UniProt P19838)
Briefly: LTEA_HepaRG_NFKB1: Life Technologies and Expression Analysis (LTEA) Assay for Nuclear Factor Kappa B Subunit 1 (NFKB1) using HepaRG (AID 2283521).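 Further: TaqMan qRT-PCR transcript normalised to ACTB GAPDH and POLR2A housekeeping genes.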 Put shortly:
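NFKB1 transcript was measured by TaqMan qRT-PCR on Fluidigm arrays, normalised to three housekeeping genes and fitted in both directions against 0.5% DMSO. HepaRG cells were dosed in duplicate for 48 h in serum-free induction medium, eight half-log steps from 100 uM.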

Read-out in experiment [15]: Protein phosphatase 2A (PPP2R4), PTPA (gene 5524)
Put plainly: LTEA_HepaRG_PPP2R4: Life Technologies and Expression Analysis (LTEA) Assay for Protein phosphatase 2A (PPP2R4) using HepaRG (AID 2283522). Put shortly: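 Differentiated human HepaRG cells in serum-free induction medium were exposed 48 h to 8 concentrations (top 100 µM, half-log steps, duplicate) in 0.5% DMSO. PPP2R4 mRNA was measured by TaqMan qRT-PCR, normalised to ACTB, GAPDH and POLR2A, and fitted bidirectionally versus DMSO.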

Read-out in experiment [16]: Phosphatase and tensin (PTEN), PTEN (gene 5728)
Put plainly: LTEA_HepaRG_PTEN: Life Technologies and Expression Analysis (LTEA) Assay for Phosphatase and tensin (PTEN) using HepaRG (AID 2283523). Put shortly: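 HepaRG cells, 48 h after plating, exposed in duplicate for 48 h in serum-free induction medium to 8 half-log concentrations up to 100 uM (0.5% DMSO). PTEN mRNA by qRT-PCR, normalized to ACTB, GAPDH, POLR2A; bidirectional fit versus DMSO.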

Read-out in experiment [17]: solute carrier (SLC22A1), SLC22A1 (gene 6580)
Put plainly: LTEA_HepaRG_SLC22A1: Life Technologies and Expression Analysis (LTEA) Assay for solute carrier (SLC22A1) using HepaRG (AID 2283524). The essentials: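 Differentiated human HepaRG cells in serum-free induction medium, exposed 48 h in duplicate to 8-point half-log series from 100 µM top in 0.5% DMSO. SLC22A1 mRNA by TaqMan qRT-PCR normalized to ACTB, GAPDH, POLR2A; bidirectional fit versus DMSO.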

Read-out in experiment [18]: Pyruvate Dehydrogenase Kinase 4 (PDK4), PDK4 (gene 5166)
Briefly: LTEA_HepaRG_PDK4: Life Technologies and Expression Analysis (LTEA) Assay for Pyruvate Dehydrogenase Kinase 4 (PDK4) using HepaRG (AID 2283525). The essentials:
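HepaRG cells plated 48 h, then switched to serum-free induction medium and exposed in duplicate for 48 h to 8 half-log concentrations from 100 uM in 0.5% DMSO. PDK4 mRNA measured by qRT-PCR, normalized to ACTB, GAPDH and POLR2A; bidirectional fit versus DMSO.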

Read-out in experiment [19]: Keratin 19 (KRT19), KRT19 (gene 3880)
Put plainly: LTEA_HepaRG_KRT19: Life Technologies and Expression Analysis (LTEA) Assay for Keratin 19 (KRT19) using HepaRG (AID 2283512). The essentials: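 Differentiated HepaRG cells in serum-free induction medium, exposed 48 h in duplicate to 8 half-log concentrations up to 100 uM in 0.5% DMSO. KRT19 mRNA by qRT-PCR, normalized to ACTB, GAPDH, POLR2A; bidirectional fit vs DMSO.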

Read-out in experiment [20]: matrix metalloproteinase-3 (MMP3), MMP3 (gene 4314)
Briefly: LTEA_HepaRG_MMP3: Life Technologies and Expression Analysis (LTEA) Assay for matrix metalloproteinase-3 (MMP3) using HepaRG (AID 2283519). Put shortly: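 HepaRG cells (~100,000/well) in serum-free induction medium were dosed in duplicate for 48 h with an 8-point half-log series from 100 uM, 0.5% DMSO. MMP3 mRNA was quantified by Fluidigm TaqMan qRT-PCR, normalized to three housekeeping genes.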

Sequence of Nuclear factor NF-kappa-B p105 subunit (Homo sapiens) (P19838 whole entry, looked up): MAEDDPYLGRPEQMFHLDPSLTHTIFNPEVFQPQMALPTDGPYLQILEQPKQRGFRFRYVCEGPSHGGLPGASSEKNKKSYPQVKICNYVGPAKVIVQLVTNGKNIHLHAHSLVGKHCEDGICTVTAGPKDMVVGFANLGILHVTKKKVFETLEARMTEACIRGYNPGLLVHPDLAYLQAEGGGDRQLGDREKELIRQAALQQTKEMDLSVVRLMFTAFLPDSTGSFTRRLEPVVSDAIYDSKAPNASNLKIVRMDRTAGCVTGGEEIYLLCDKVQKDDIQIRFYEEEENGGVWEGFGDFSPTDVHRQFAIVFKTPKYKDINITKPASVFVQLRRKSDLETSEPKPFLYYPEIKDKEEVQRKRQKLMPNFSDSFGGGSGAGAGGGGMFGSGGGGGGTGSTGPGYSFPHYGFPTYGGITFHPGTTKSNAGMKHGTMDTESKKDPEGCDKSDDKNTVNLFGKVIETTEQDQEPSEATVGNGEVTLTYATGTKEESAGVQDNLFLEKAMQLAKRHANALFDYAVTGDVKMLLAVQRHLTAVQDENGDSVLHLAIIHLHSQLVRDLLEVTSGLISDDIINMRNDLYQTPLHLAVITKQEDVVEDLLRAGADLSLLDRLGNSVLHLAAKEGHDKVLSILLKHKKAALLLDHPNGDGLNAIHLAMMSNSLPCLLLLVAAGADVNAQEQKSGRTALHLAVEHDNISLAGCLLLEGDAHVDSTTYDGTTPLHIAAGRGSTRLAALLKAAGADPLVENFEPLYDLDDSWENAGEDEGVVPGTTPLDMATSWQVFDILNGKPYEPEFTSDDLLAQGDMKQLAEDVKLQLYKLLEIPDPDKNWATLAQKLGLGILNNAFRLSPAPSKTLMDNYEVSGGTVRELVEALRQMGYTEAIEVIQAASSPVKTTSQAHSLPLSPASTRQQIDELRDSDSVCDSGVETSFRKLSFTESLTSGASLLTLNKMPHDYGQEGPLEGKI

Take `O=C=NCCCCCCN=C=O`: the result in experiment [1], in experiment [2], in experiment [3], in experiment [4], in experiment [5] and in experiment [6] was inactive. Also, the call in experiment [7], in experiment [8], in [9], in experiment [10], in experiment [11] and in [12] was inactive. The outcome in [13], in experiment [14], in experiment [15], in experiment [16], in experiment [17] and in experiment [18] was inactive.
For `CC(C)(c1cc(Br)c(O)c(Br)c1)c1cc(Br)c(O)c(Br)c1`, the AC50 was 77 µM (active) in experiment [1]; 74.5 µM (active) in experiment [2]; 69.1 µM (active) in experiment [3]; 75.5 µM (active) in experiment [4]; 94.7 µM (active) in experiment [7]; 84.5 µM (active) in experiment [9]. The AC50 in experiment [16] is 72.7 µM (active); in [17], 53.4 µM (active); in experiment [18], 88.9 µM (active). The compound was called inactive in experiment [5], in experiment [6], in [19], in experiment [8], in experiment [11] and in experiment [20]. The compound was called inactive in experiment [13], in experiment [14] and in [15].
Consider `COc1cccc([C@H](O)C2CCN(CCc3ccc(F)cc3)CC2)c1OC`, for which the call in experiment [2], in experiment [4], in [5], in [6], in experiment [7] and in experiment [8] was inactive. In addition, the compound was classed as inactive in experiment [10], in [11], in experiment [12], in experiment [14], in [15] and in [16]. Further, the result in experiment [17] and in experiment [18] was inactive. Also, the concentration at half-maximal activity (AC50) in experiment [3] was 33.6 µM (active); in experiment [19] it was 15.3 µM (active); in [9], 71.6 µM (active); in experiment [13], 9.92 µM (active).
